A selection: hits, their analogues and other compounds. The true share with any hit is near 2.4%.
D2 ag-1 = agonists of human D2 dopamine receptor (beta-arrestin); P14416; 360,000 tested, 0.084% active; activation, % (test concentration not listed); DiscoveRx PathHunter D2 beta-arrestin, luminescence, 90 min; 100% = 57 uM dopamine signal; in the data active = activation above about 40%; inconclusive = between about 15% and that limit
Target sequence (P14416 whole entry, looked up): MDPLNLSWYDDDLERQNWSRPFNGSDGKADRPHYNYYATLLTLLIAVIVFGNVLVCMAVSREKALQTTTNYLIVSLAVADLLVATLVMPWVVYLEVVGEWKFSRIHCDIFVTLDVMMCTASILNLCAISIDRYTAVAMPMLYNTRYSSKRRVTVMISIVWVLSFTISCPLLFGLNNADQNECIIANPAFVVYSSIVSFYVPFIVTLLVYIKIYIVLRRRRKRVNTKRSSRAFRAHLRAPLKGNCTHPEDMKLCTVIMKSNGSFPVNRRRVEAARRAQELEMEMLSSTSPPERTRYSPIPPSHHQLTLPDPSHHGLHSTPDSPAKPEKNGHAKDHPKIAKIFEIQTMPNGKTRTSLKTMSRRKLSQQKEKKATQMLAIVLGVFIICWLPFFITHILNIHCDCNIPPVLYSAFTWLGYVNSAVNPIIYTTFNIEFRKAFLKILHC
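Agonist mode: compounds alone added to overnight-plated D2 PathHunter cells for 90 min at 37 C, with 57 uM final dopamine (EC100) defining full response. Beta-arrestin recruitment detected by chemiluminescent reagent, read after 1 h at ambient temperature.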
D2 PAM-1 = positive allosteric modulators of human D2 dopamine receptor. potentiation, % at 10 µM. 340,000 tested, 0.34% active. AID 485347. HEK293 T-REx D2, calcium flux, EC20 dopamine potentiation;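 active = potentiation over 3 SD above the plate norm, cut at about 30% in these data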
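Using a no-wash calcium dye in inducible, force-coupled HEK293 Trex cells expressing D2, we tracked fluorescence each second for 180 s after compound, then for 180 s after EC20 dopamine to detect augmented signalling.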
D2 ag-2 = agonists of human D2 dopamine receptor; P14416; HEK293 T-REx D2 cells, calcium flux agonist mode; activation, % at 2 µM; 340,000 tested, 0.53% active; AID 485358;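 active = activation over 3 SD above normal in the single-dose calcium agonist read, cut at about 30% in these data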
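Agonism is scored from calcium flux in a force-coupled, inducible HEK293 cell line expressing D2, read kinetically for 180 s after compound addition against dopamine controls.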
D2 PAM-2 = potentiates the human D2 dopamine receptor allosterically; P14416; DiscoveRx D2 beta-arrestin cells, luminescence, 90 min; 100% = 57 uM dopamine signal; potentiation, % (test concentration not listed); 360,000 tested, 0.23% active; AID 624464; in the data active = potentiation above about 50%; inconclusive = mostly about 30% to 49%
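D2 cells co-treated with compound plus 50 nM dopamine (EC20) for 90 min at 37 deg C to detect potentiation. Beta-arrestin recruitment was read as enzyme-fragment luminescence after 1 h at ambient temperature. Full response was set by 57 uM dopamine.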
D2 antagonist = antagonists of human D2 dopamine receptor | P14416 | HEK293 TREx D2 cells, calcium flux, dopamine EC80 | inhibition, % at 10 µM | 340,000 tested, 2% active | AID 485344; in the data active = inhibition above about 30%; inactive = below that, where a call was filed
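Compounds are added to dye-loaded, induced HEK293 T-REx cells coupled to calcium release via D2; after a 3 min kinetic read an EC80 dopamine stimulus is given and fluorescence is recorded for 3 more min.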
Hits are given with their value; i = inactive; ? = inconclusive; nt = no result given.

SMILES	D2 ag-1	D2 PAM-1	D2 ag-2	D2 PAM-2	D2 antagonist
CCOC(=O)c1cncn1C(C)c1ccccc1 (configuration not stated)	i	i	i	i	35
Nc1c(C(=O)NCc2ccco2)c2nc3ccccc3nc2n1CCN1CCCCC1	i	30.3	i	i	i
CCOC(=O)C1CCCCC12C(C#N)=C(N)Oc1n[nH]c(C)c12 (configuration not stated)	i	i	i	i	30
O=C(COC(=O)Cc1ccccc1)Nc1nnc(-c2ccccc2)o1	i	i	i	i	30.6
O=[N+]([O-])c1cccc(CN2CC=C(c3ccc(F)cc3)CC2)c1	i	i	i	i	72.6
COC(=O)C1=C(c2ccc(-c3ccccc3)c(F)c2)C[C@@H]2CC[C@H]1N2C(=O)NC1Cc2ccccc2C1	i	i	i	i	38.4
Nc1c(C(=O)Nc2ccc(OC(F)(F)F)cc2)sc2nc3c(cc12)N1CCC3CC1	nt	i	i	nt	nt
COc1ccc(CN2CCN(Cc3ccccc3F)CC2)cc1	i	i	i	i	30.7
CCOC(=O)c1ccc(NC(=O)c2cccn(Cc3ccccc3F)c2=O)cc1	nt	i	i	nt	nt
O=C(COc1ccccc1Cl)N1CCN(CCc2ccccn2)CC1	nt	i	i	nt	nt
CCOC(=O)c1c(N)n(CCCOC(=O)c2ccco2)c2nc3ccccc3nc12	?	i	i	86	i
CN1CCN(c2ccc(N)cc2Cl)CC1	i	i	i	i	45.9
CCCCCCn1c(O)c(C=Nc2ccccc2N2CCOCC2)c(=O)[nH]c1=S	i	i	i	i	36.8
C=Cc1ccc(Cn2c(C)c(CNCCc3cc(OC)ccc3OC)c(C(=O)O)c2C)cc1	nt	i	i	nt	nt
CN1C[C@H](CNC(=O)OCc2ccccc2)C[C@@H]2c3cccc4c3c(cn4C)C[C@H]21	i	i	i	i	78
CSc1ccc(CN2CCN(Cc3ccccc3Cl)CC2)cc1	i	i	i	i	69.5
Cc1cccc(-c2nn3c(=O)cc(CN4CCN(C(=O)COc5ccc(Cl)cc5)CC4)nc3s2)c1	nt	i	i	nt	nt
Cc1ccc2scc(N3CCN(C)CC3)c(=O)c2c1	nt	i	i	nt	nt
Cc1nc2ccccc2c(=O)n1-c1ccccn1	i	i	i	i	35.1
CN(C)c1cccc(CN2CCN(c3ccccc3)CC2)c1	i	nt	nt	i	nt
COc1ccccc1-n1c(-c2ccccc2)nc2ccccc2c1=O	i	i	i	i	39.8
Cc1ccc(-c2nc(CN3C(=O)CN=C(c4ccccc4Cl)c4cc(Cl)ccc43)c(C)o2)cc1	nt	i	i	nt	nt
C[C@@H]1C(=O)O[C@@H]2[C@H](O)C34[C@@H]5OC(=O)C3(O[C@H]3OC(=O)[C@H](O)C34[C@H](C(C)(C)C)[C@H]5O)[C@@]12O (some centres not stated)	i	i	i	i	37
CN1CCN(c2oc(-c3ccc(COc4ccccc4)o3)nc2C#N)CC1	nt	i	i	nt	nt
Cc1ccc(C(C)(C)C)c(OCC(=O)Nc2ccc(Cl)cc2C(=O)c2ccccc2)c1	nt	i	i	nt	nt
SMILES	D2 ag-1	D2 PAM-1	D2 ag-2	D2 PAM-2	D2 antagonist
COc1ccc2c(c1O)-c1c(OC)c(OC)cc3c1[C@H](C2)N(C)CC3	i	i	i	i	i
c1ccc(-c2cc(-c3ccccc3)[n+](-c3ccccc3)c(-c3ccccc3)c2)cc1	i	nt	nt	i	nt
O=C(/C=C/c1c[nH]c2ccccc12)c1c(O)n(CCc2ccccc2)c(=O)[nH]c1=O	i	i	40	i	37
Cc1cccc(CN2C(=O)CN=C(c3ccccc3Cl)c3cc(Cl)ccc32)c1	nt	i	nt	nt	nt
O=c1c2ccccc2nc(/C=C\c2ccccc2F)n1-c1ccc(O)cc1	nt	i	i	nt	nt
COC(=O)C1=C(c2ccc(-c3ccccc3)c(F)c2)C[C@@H]2CC[C@H]1N2C(=O)NCC1CC1	i	i	i	i	i
CCCCn1c(O)c(/C=N/N2CCOCC2)c(=O)[nH]c1=S	i	i	i	i	i
c1ccc2cc(CC3=NCCN3)ccc2c1	i	i	i	i	i
COC(=O)C1=C(c2ccc(OC(F)(F)F)cc2)C[C@@H]2CC[C@H]1N2C(=O)NCC1CC1	i	i	i	i	i
